# Measured values reported in PubChem BioAssay AID504607 (Sanford-Burnham Center for Chemical Genomics, 2011).
# Out of some 6,200 compounds screened, about 4,800 (77%) were called active. So high a share suggests a set chosen from earlier hits. The list is a sample of the results. Unmarked numbers belong to inactive results.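 How the source made its calls: active means mean inhibition at 8 µM reaching about 37%, which flags the compound as non-specific (limit read from the data); inactive means the rest.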
# Experiment: full-length luciferase signal inhibition, confirmation, counter-screen for Mdm2/MdmX interaction inhibitor project, cell-based, single concentration, SaOS-2 (AID 504607);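 further: p53-null SaOS-2 cells with luciferase driven by a doxycycline-inducible promoter; compound on cells about two nights before reading with doxycycline added after day one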
# Details: SaOS-2 full-length luciferase counterscreen, luminescence; at 8 µM; stronger effect = higher value
row,SMILES,inhibition
1,N=c1c2c(-c3ccccc3)c(-c3ccccc3)n(Cc3ccccc3)c2ncn1CCCO,62% (active)
2,N#Cc1cccc(NC(=O)COC(=O)c2ccccc2C(=O)c2ccc(Cl)c([N+](=O)[O-])c2)c1,50.4% (active)
3,COc1cc(NS(=O)(=O)c2ccc3ccccc3c2)c2ncccc2c1,22.5%
4,CC(=O)/C(=N\Nc1ccc(Cl)cc1Cl)Sc1cccc2cccnc12,19.1%
5,CC(=O)Nc1nc(C)c(-c2csc(Nc3ccc(S(N)(=O)=O)cc3)n2)s1,31.7%
6,CC[C@]1(O)CC2CN(CCc3c([nH]c4ccccc34)[C@@](C(=O)OC)(c3cc4c(cc3OC)N(C=O)[C@H]3[C@@](O)(C(=O)OC)[C@H](OC(C)=O)[C@]5(CC)C=CCN6CC[C@]43[C@@H]65)C2)C1 (some centres not stated),102% (active)
7,O=C(Nc1ccncc1)c1c(F)cccc1F,38.9% (active)
8,CC[C@]1(C(=O)OC)[C@H]2C(=O)N(Cc3ccccc3)C(=O)[C@H]2[C@H]2CN=C(SCc3ccccc3)N21,35.8%
9,COc1ccc2c(c1OC)C(=O)OC2Nc1nc(-c2ccccc2)cs1 (configuration not stated),51.2% (active)
10,CCc1ccc(-c2cc3c(=O)n(CC(=O)NCCCN4CCN(Cc5ccccc5)CC4)nc(C)n3n2)cc1,60.8% (active)
11,Oc1c(CN2CCCC2)cc(COCc2ccccc2)c2cccnc12,32.2%
12,Cc1c(/C=N\NC(=O)c2cc3ccccc3o2)c2ccccc2n1C,61.8% (active)
13,Cn1c(=O)n(C)c2cc(C(=O)Nc3ccc4c(c3)OCO4)ccc21,56.6% (active)
14,Cn1cc(/C=C/c2nc3ccccc3c(=O)n2-c2cccc([N+](=O)[O-])c2)c2ccccc21,90.7% (active)
15,O=C(CCl)Nc1cccc(CP(=O)(c2ccccc2)c2ccccc2)c1,27.6%
16,Cc1cccn2c(=O)c3cc(C(=O)NCCN4CCOCC4)c(=N)n(Cc4cccnc4)c3nc12,57.1% (active)
17,Cc1ccsc1C(=O)OCC(=O)c1cc(C)n(CC2CCCO2)c1C (configuration not stated),28.9%
18,COc1ccc(N=Cc2c(O)[nH]c3ccccc23)cc1OC,65.3% (active)
19,CCCc1nc(NCc2ccc3c(c2)OCO3)c2nnn(Cc3ccccc3Cl)c2n1,91.5% (active)
20,Cc1cc(C)c2[nH]c(=O)c(CN(Cc3ccccc3)C(=S)NCCCN(C)C)cc2c1,58.1% (active)
21,CCOC(=O)c1c(NC(=O)c2ccc(S(=O)(=O)N(C)CC3CCCO3)cc2)sc2c1CC(C)(C)NC2(C)C (configuration not stated),62.7% (active)
22,COc1ccc2sc(-c3ccc(S(C)(=O)=O)cc3)c(C#Cc3cncn3C)c2c1,44.8% (active)

row,SMILES,inhibition
1,Cc1cccc(-n2c(C)cc(/C=N\NC(=O)c3cccs3)c2C)c1,178% (active)
2,O=C(CCCCCn1c(=S)[nH]c2cc3c(cc2c1=O)OCO3)N1CCN(c2ccc(F)cc2)CC1,79.3% (active)
3,C=CCn1c(C)cc(C(=O)CN2C(=O)c3ccccc3C2=O)c1C,103% (active)
4,NC(N)=N/N=C/c1ccc(OCc2ccc(Cl)cc2Cl)cc1,50.2% (active)
5,Cc1cc2cc3c(cc2nc1SCC(=O)Nc1c(C)cccc1C)CCC3,60.3% (active)
6,COc1ccc(/C=C/C(=O)Nc2ccc(C34CC5CC(CC(O)(C5)C3)C4)cc2)cc1OC,85.7% (active)
7,O=C(NC(=O)c1ccccc1N1CCCCC1)Nc1ccc(Br)cc1,86.3% (active)
8,CCOc1cc(N2CCOCC2)c(OCC)cc1NC(=O)COc1cccc2cccnc12,39.6% (active)
9,COc1ccc(-c2cc(C(=O)N(C)CC(=O)Nc3ccccc3Cl)c3ccccc3n2)cc1OC,79% (active)
10,CC(Nc1nc(C(F)(F)F)nc2ccccc12)c1cccs1 (configuration not stated),50.3% (active)
11,O=C(CSc1nc2ccccc2c(=O)[nH]1)Nc1nc(-c2ccc(Br)cc2)cs1,47.8% (active)
12,COc1ccc(CS(=O)/C(Cl)=C(/Cl)C(=O)Nc2ccc(OC)nc2)cc1 (configuration not stated),-0.43%
13,CC1(C)CC(N2CCN(C(c3ccccc3)c3ccccc3)CC2)=CC(=[N+]2CCCCC2)C1,55.6% (active)
14,COc1ccccc1C1C2=C(COC2=O)Nc2cc3c(cc21)OCO3 (configuration not stated),90.3% (active)
15,O=C(/C=C/c1ccc(Cl)c([N+](=O)[O-])c1)c1cccnc1,67.5% (active)
16,CCCCC(O)(CCCC)C(=O)NN(C(=O)CCl)c1ccccc1,34%
17,Cc1ccc(-n2[nH]c(C)c(/C=N/NC(=O)c3cccc([N+](=O)[O-])c3)c2=O)cc1C,46.2% (active)
18,C/C(=N\NC(=O)c1ccccc1F)c1ccccn1,52.1% (active)
19,Cc1ccc(N(Cc2cc(=O)[nH]c3ccccc23)C(=O)CCl)cc1,25.3%
20,COc1cccc(NC(=O)[C@H](Cc2c[nH]c3ccccc23)NC(=O)[C@@H]2Cc3ccccc3CN2)c1,53.2% (active)
21,Cc1ccc(C(=O)Nc2sc(Cc3ccc4c(c3)OCO4)c(C)c2C(N)=O)cc1,89.9% (active)
22,Cc1ccc2nc(-c3ccc(Br)cc3)cn2c1,133% (active)

row,SMILES,inhibition
1,COc1ccc(OC)c(C2C3=C(N=c4s/c(=C\c5cccc(O)c5)c(=O)n42)c2ccccc2CC3)c1 (configuration not stated),41.8% (active)
2,Cc1cccc(NC(=O)c2nc(S(=O)(=O)Cc3ccccc3)ncc2Cl)c1,50.9% (active)
3,Clc1ccc2c(c1)C1=C(C(c3ccncc3)O2)C(c2ccc(Br)cc2)n2ncnc2N1 (configuration not stated),67.2% (active)
4,Cc1[nH]c(=O)c(C(=O)/C=C/c2ccccc2)c2c1CCCC2,53.3% (active)
5,COc1c(C)c2c(c(O)c1C/C=C(\C)CCC(=O)O)C(=O)OC2,22.9%
6,COc1cccc(-n2c(SCC(=O)NC3CCCCC3)nc3n[nH]c(C)c3c2=N)c1,66.3% (active)
7,COc1ccc(NC(=O)/C(Cl)=C(/Cl)S(=O)Cc2ccc(C)cc2)cn1 (configuration not stated),0.18%
8,COc1ccc(OC)c(Nc2nc(-c3ccc(O)c(O)c3)cs2)c1,79.9% (active)
9,CC1(C)CCSC(/C=C/c2ccccc2)=N1,30.5%
10,COc1ccc(-c2nc(-c3ccccc3)no2)c(OC)c1,95.8% (active)
11,CCOC(=O)CC1C(=O)NCCN1c1nc2c(C)cccn2c(=O)c1/C=C1\SC(=S)N(C(C)CC)C1=O (configuration not stated),101% (active)
12,O=C(CC(O)(C(F)(F)F)C(F)(F)F)Nc1ccc(Cl)c(Cl)c1,58.1% (active)
13,O=C(CSc1cccc2cccnc12)N/N=C/c1cccnc1,68.1% (active)
14,O=C(Nc1ccccc1Cl)/C(Cl)=C(\Cl)S(=O)c1ccccc1 (configuration not stated),1.94%
15,CCCCn1c(-c2cccc(C)c2)nc2cc3[nH]c(=O)c(C(C)C)nc3cc21,91.6% (active)
16,CC(=O)Nc1ccc(NC(=O)C(C)OC(=O)c2ccccc2C(=O)c2ccc(Cl)c([N+](=O)[O-])c2)cc1 (configuration not stated),52.9% (active)
17,Oc1ccccc1N1CCN(c2ncnc3sc(-c4ccccc4)cc23)CC1,58.6% (active)
18,Cc1nnc(N/N=C/c2ccccn2)[nH]c1=O,20.6%
19,Cc1cccc(NC(=O)Nc2cccc(Oc3c(F)c(F)c(F)c(F)c3F)c2)c1,32.5%
20,NS(=O)(=O)c1ccc(N=Nc2c(O)[nH]c3ccc(Br)cc23)cc1,86.5% (active)
21,c1ccc(C2CCC(N3CCC(N4CCCCC4)CC3)CC2)cc1 (configuration not stated),38.2% (active)
22,O=C(NCC#CCSc1nnc(-c2cccc3ccccc23)o1)c1cccs1,22.6%

row,SMILES,inhibition
1,CCOc1ccccc1NC(=O)Cn1nnc(C(=O)NCc2cccs2)c1N,80.5% (active)
2,Cc1ccc(CS(=O)(=O)c2ncc(Cl)c(C(=O)Nc3nnc(C)s3)n2)cc1,50.9% (active)
3,COc1cc(SC)ccc1C(=O)Nc1nc(C)cs1,43.3% (active)
4,O=C1[C@H]2[C@@H](c3ccc(F)cc3)N3C(=O)N(c4ccc(C(F)(F)F)cc4)C(=O)[C@@]3(Cc3ccccc3)[C@H]2C(=O)N1C1CCCCC1,48.6% (active)
5,COc1ccc(Nc2oc(-c3ccccc3Cl)nc2C#N)cc1,79% (active)
6,O=C(CCCN1C(=O)/C(=C/c2ccccc2)SC1=S)Nc1ccc(O)cc1,51.8% (active)
7,COc1ccc(C(=O)NC2CCCc3c2cnn3-c2cccc(C)c2C)c(OC)n1 (configuration not stated),54.8% (active)
8,COc1ccc(-c2ccc(Nc3ccc(S(=O)(=O)N4CCCC4)cc3)nn2)cc1OC,77.8% (active)
9,O=S(=O)([N-]c1nc2ccccc2nc1-[n+]1ccc(Cc2ccccc2)cc1)c1ccc(Br)s1,56.5% (active)
10,CCOc1ccc(S(=O)(=O)Nc2cccc(C(=O)NCC3(N4CCCCC4)CCCCC3)c2)cc1,56.1% (active)
11,COc1ccc(C2CC(c3ccccc3)=NN2C(=O)c2ccc(Cl)c([N+](=O)[O-])c2)cc1 (configuration not stated),62.6% (active)
12,CCOC(=O)c1c(-c2cccc(C)c2)csc1NC(=O)c1c(-c2ccccc2)noc1C,52.8% (active)
13,N#CC1=C(N)Oc2cc(O)ccc2C1C1CCCCC1 (configuration not stated),56.5% (active)
14,COc1ccc(-c2cc(C(=O)N(C)Cc3ccc(OC)c(OC)c3OC)c3ccccc3n2)cc1OC,97.7% (active)
15,CCSc1nsc(NC(=O)Nc2cccc(C(C)=O)c2)n1,41% (active)
16,COc1cc(N=Cc2c(O)[nH]c3ccccc23)cc(OC)c1OC,47% (active)
17,Cc1cccc(CS(=O)(=O)c2ncc(Cl)c(C(=O)Nc3ccc(F)cc3)n2)c1,51.2% (active)
18,COc1cccc(/C=N/NC(=O)c2[nH]nc3c2CCc2ccccc2-3)c1O,27%
19,OCCNc1nc(Nc2ccc(Cl)c(Cl)c2)nc2ccccc12,24.3%
20,CC1=C/C(=N\OS(=O)(=O)c2ccccc2)C=CC1=O,45.1% (active)
21,O=C1NC(Nc2nc3ccccc3s2)(C(F)(F)F)C(=O)N1C1CCCCC1 (configuration not stated),73.6% (active)
